High-throughput results deposited in PubChem by National Center for Advancing Translational Sciences (NCATS).
Pol kappa inh-1: DNA polymerase kappa (human) inhibition | Q9UBT6 | purified Pol kappa, fluorescent DNA synthesis assay, 10 min | Potency, µM (series often up to 107 µM), hits mostly inhibitors | actives 0.53% (n = 400,000) | AID 588579
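10 nM Pol kappa was preincubated with compounds for 15 min at room temperature. Reaction started with 50 nM (final) substrate. Fluorescence read kinetically at 0 and 10 min.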
POLI inh: DNA polymerase iota (human) inhibition | Pol iota fluorescent replication assay, 10 min | Q9UNA4 | actives 1% (n = 390,000) | Potency, µM (highest dose often 115 µM), hits mostly inhibitors | AID 588590
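Fluorescent replication assay read twice, at 0 min and 10 min after adding 50 nM (final) substrate. Enzyme (10 nM) and compounds were first incubated 15 min at room temperature; enzyme-free buffer wells were negative controls.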
L3MBTL1 inh: blocks human L3MBTL1 | actives 0.66% (n = 230,000) | Q9Y468 | AlphaScreen L3MBTL1–H3K9me1 peptide binding | AID 485360 | Potency, µM (series often up to 57.1 µM), actives largely listed as inhibitors; also: nearly all actives have a fitted effect of over 60% in size
Target sequence (Q9Y468 whole entry, looked up): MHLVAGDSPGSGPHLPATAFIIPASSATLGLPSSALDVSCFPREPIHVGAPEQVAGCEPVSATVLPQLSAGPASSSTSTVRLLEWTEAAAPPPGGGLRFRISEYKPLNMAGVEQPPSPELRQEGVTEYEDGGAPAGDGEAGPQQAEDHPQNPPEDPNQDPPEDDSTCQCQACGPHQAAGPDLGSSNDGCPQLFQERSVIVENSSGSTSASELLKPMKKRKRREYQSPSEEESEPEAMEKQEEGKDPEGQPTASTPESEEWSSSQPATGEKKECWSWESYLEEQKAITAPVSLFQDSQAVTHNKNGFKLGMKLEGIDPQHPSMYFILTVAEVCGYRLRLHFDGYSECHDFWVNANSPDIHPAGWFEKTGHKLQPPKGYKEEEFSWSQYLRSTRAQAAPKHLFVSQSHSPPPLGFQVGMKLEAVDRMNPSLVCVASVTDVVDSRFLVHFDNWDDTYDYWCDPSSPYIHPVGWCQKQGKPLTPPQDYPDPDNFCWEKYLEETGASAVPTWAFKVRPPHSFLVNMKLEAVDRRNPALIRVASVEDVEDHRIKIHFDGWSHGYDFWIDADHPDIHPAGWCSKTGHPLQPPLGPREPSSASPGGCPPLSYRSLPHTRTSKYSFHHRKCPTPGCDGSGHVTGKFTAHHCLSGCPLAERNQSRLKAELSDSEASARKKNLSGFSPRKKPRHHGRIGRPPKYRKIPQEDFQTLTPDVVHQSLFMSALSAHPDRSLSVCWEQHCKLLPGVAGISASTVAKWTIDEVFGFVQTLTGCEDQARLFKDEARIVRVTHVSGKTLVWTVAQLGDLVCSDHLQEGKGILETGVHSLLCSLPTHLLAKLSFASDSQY
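L3MBTL1 (50 nM) pre-complexed 30 min with biotinylated H3(1-15)K9me1 peptide (75 nM), then compounds added for 30 min at room temperature; AlphaScreen streptavidin donor/nickel chelate acceptor beads (10 ug/mL final) read after 30 min dark incubation.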
WRN helicase inh: WRN helicase (human) inhibition; Q14191; Potency, µM (top dose mostly 114 µM), usual class: inhibitors; WRN helicase unwinding, fluorescent forked duplex, kinetic; actives 0.46% (n = 360,000); AID 651768; also: nearly all actives have a fitted effect of over 55% in size
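Primary qHTS, 1536-well format. 20 nM WRN + compound, 15 min RT; start with 100 nM forked fluorophore/quencher duplex, 2 mM ATP (final); kinetic read ex 525/em 598 nm.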
Pol beta inh: inhibitors of human DNA polymerase beta | P06746 | Pol beta primer extension/strand displacement, fluorescence kinetic | Potency, µM (top dose mostly 114 µM), actives largely listed as inhibitors | actives 1.3% (n = 340,000)
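Reaction started by 50 nM substrate onto compound-treated Pol beta (10 nM, 15 min preincubation, room temperature); plates read at 0 min and 10 min. Normalized concentration-effect data fitted by four-parameter Hill equation.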
Pol eta inh-1: DNA polymerase eta (human) inhibition; Q9Y253; recombinant Pol eta, fluorescent DNA replication assay; Potency, µM (doses to about 114 µM), hits mostly inhibitors; actives 1.2% (n = 390,000); AID 588591
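Fluorescent replication assay: 50 nM final substrate added after a 15 min room-temperature compound preincubation with 10 nM enzyme. Signal taken at 0 min and again at 10 min.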
TbPGK inh: TbPGK inhibition, hit validation; shares compounds with Pol kappa inh-1; TbPGK coupled GAPDH assay, Kinase-Glo luminescence; Potency, µM (series often up to 57.5 µM), usual class: inhibitors; actives 79% (n = 500); AID 686980; also: nearly all actives have a fitted effect of over 65% in size
POLI cherry-pick: Human Pol iota inhibitor confirmatory assay; shares compounds with Pol kappa inh-1; Pol iota primer extension, TAMRA/BHQ fluorescence; Potency, µM, usual class: inhibitors; actives 77% (n = 1,500); AID 720496
GALK confirm: confirmation of human galactokinase (GALK) inhibitors. shares compounds with Pol eta inh-1. purified GALK, Kinase-Glo ATP depletion luminescence. Potency, µM (series often up to 115 µM), most hits filed as inhibitors. actives 70% (n = 150)
Redox cycling: counter-screen for GALK inhibitors: redox cycling H2O2 generation; shares compounds with Pol eta inh-1; Phenol red-HRP H2O2 redox cycling, absorbance 600 nm; Potency, µM (top dose mostly 115 µM), usual class: inhibitors; actives 40% (n = 150)
HEK293 viability: counter-screen for GALK inhibitors: HEK293 cell cytotoxicity | shares compounds with Pol eta inh-1 | HEK-293 viability, ATP luminescence (CellTiter-Glo), 24/48 h | Potency, µM (titrated, usually from 46.1 µM), actives largely listed as inhibitors | actives 10% (n = 170)
Pol kappa inh-2: confirmation of human DNA polymerase kappa inhibitors; purified Pol-kappa, fluorescent strand-displacement substrate; AID 720501; actives 76% (n = 920); Potency, µM, most hits filed as inhibitors; shares compounds with Pol eta inh-1
Pol eta inh-2: confirmation of human DNA polymerase eta inhibitors. actives 64% (n = 2,600). Potency, µM, actives largely listed as inhibitors. shares compounds with Pol eta inh-1. AID 720502. Pol eta primer extension, TAMRA/BHQ fluorescence, 10 min
Large screens that a line does not name were inactive (follow-up assays come after a bar, where shown). Shown are actives, neighbours in structure and some others; about 2.5% of the full set was active somewhere. Calls follow the shape of the dose curve; as a rule, active = well fitted curve in the direction sought with a large enough effect; inconclusive = small, poorly fitted or top-dose-only effect, or another doubt; inactive = no such curve, though single readings can be large; an effect the other way counts as inactive or inconclusive.

COc1ccc(-n2ccc(=O)c(C(=O)Nc3ccc(S(=O)(=O)Nc4nccs4)cc3)n2)cc1	POLI inh inconclusive, Pol beta inh inconclusive (no result: L3MBTL1 inh)
O=C(CCS(=O)(=O)c1ccccc1)Nc1nnc(-c2ccco2)o1	none (no result: L3MBTL1 inh)
CC(=O)Nc1sc2c(c1-c1nc3ccccc3s1)CCN(C(C)C)C2	Pol kappa inh-1 inconclusive, POLI inh inconclusive, Pol beta inh 3.5µM, Pol eta inh-1 inconclusive | POLI cherry-pick 19 | Pol kappa inh-2 12
O=C(Nc1nccs1)c1cc(-c2ccco2)nc2ccccc12	Pol kappa inh-1 inconclusive, POLI inh 22.4µM, L3MBTL1 inh 14.1µM, WRN helicase inh inconclusive, Pol beta inh 7.08µM, Pol eta inh-1 3.98µM | POLI cherry-pick inconclusive | Pol eta inh-2 inconclusive
COc1ccc(C(=O)N/N=C\c2ccoc2)cc1	Pol kappa inh-1 inconclusive, POLI inh inconclusive, Pol beta inh inconclusive (no result: L3MBTL1 inh)
Cc1cc(C=O)c(C)n1-c1cccc(C(=O)O)c1	Pol kappa inh-1 79µM, POLI inh 18µM, L3MBTL1 inh 25µM, Pol beta inh 14µM, Pol eta inh-1 4µM | POLI cherry-pick 34 | Pol eta inh-2 21
Cn1nc(-c2ccc(C(=O)Nc3ccc(F)cc3)cc2)c2ccccc2c1=O	POLI inh inconclusive, WRN helicase inh inconclusive, Pol beta inh 15.8µM, Pol eta inh-1 inconclusive | POLI cherry-pick 42.3 | Pol kappa inh-2 23.8 | Pol eta inh-2 inconclusive
O=C(CSc1nc2ccc(Cl)cc2[nH]1)NCc1ccco1	WRN helicase inh inconclusive
Cn1cccc1C(=O)OCc1nc2ccccc2c(=O)[nH]1	Pol kappa inh-1 71µM, POLI inh 18µM, Pol eta inh-1 20µM (no result: Pol beta inh) | POLI cherry-pick 47 | Pol eta inh-2 inconclusive
[O-][n+]1c2ccccc2[n+]([O-])c2cc(O)ccc21	Pol kappa inh-1 inconclusive, POLI inh inconclusive, WRN helicase inh inconclusive, Pol beta inh 22.4µM, Pol eta inh-1 17.8µM (no result: L3MBTL1 inh) | TbPGK inh 32.6µM | POLI cherry-pick inconclusive | Pol kappa inh-2 inconclusive | Pol eta inh-2 inconclusive
Cc1nc2c(c(=O)n1CCC1=CCCCC1)c1nc3ccccc3nc1n2/N=C/c1ccco1	Pol kappa inh-1 inconclusive, POLI inh inconclusive, L3MBTL1 inh inconclusive, WRN helicase inh inconclusive, Pol beta inh 10µM, Pol eta inh-1 inconclusive | POLI cherry-pick 67 | Pol eta inh-2 75.7
CN(C)CCNc1ccc2ncn3c4ccc(O)cc4c(=O)c1c23	Pol kappa inh-1 22µM, POLI inh 79µM, WRN helicase inh inconclusive, Pol eta inh-1 inconclusive (no result: L3MBTL1 inh, Pol beta inh) | POLI cherry-pick 12 | Pol kappa inh-2 9.5
COCC(=O)OC1CCn2c1nc1c2C(=O)C(C)=C(NC(C)=O)C1=O (stereo not given)	POLI inh 4.47µM, Pol eta inh-1 3.98µM (no result: L3MBTL1 inh, Pol beta inh) | POLI cherry-pick 16.8 | Pol eta inh-2 30.1
O=C(Nc1cccc(Oc2ccc(C(=O)O)c(C(=O)O)c2)c1)c1ccc(-c2ccccc2)cc1	Pol kappa inh-1 89.1µM, POLI inh inconclusive, WRN helicase inh inconclusive, Pol beta inh inconclusive, Pol eta inh-1 22.4µM (no result: L3MBTL1 inh) | TbPGK inh 14.6µM | POLI cherry-pick 84.4 | GALK confirm 23.7µM | Redox cycling inactive | HEK293 viability inactive | Pol eta inh-2 inconclusive
CCOC(=O)CSc1nc(N)c(C#N)c(-c2ccc(OCC)cc2)c1C#N	none
N#Cc1c(N)n(-c2ccc(O)cc2)c2nc3ccccc3nc12	none
Cc1ccc(S(=O)(=O)NCCCNC(=O)OCc2ccccc2)cc1	none (no result: L3MBTL1 inh, Pol beta inh)
COc1ccc(C(NC(=O)COc2ccc(C#N)cc2)c2ccc(OC)cc2)cc1	none (no result: L3MBTL1 inh, WRN helicase inh, Pol beta inh, Pol eta inh-1)
CNc1c2cccc(C)c2nc2c(C(=O)NCCN(C)C)cccc12	Pol kappa inh-1 8.91µM, POLI inh 11.2µM, Pol eta inh-1 3.55µM (no result: L3MBTL1 inh, Pol beta inh) | POLI cherry-pick 2.99 | Pol eta inh-2 37.9
CC(C)CCN1CCN(Cc2ccc3nsnc3c2)CC1CCO (stereo not given)	none | TbPGK inh inactive
O=C(O)CN1C(=O)/C(=C\c2cccc(OCc3ccccc3)c2)SC1=S	none
Cc1ccc(C(=O)N/C(=C\c2ccc(Cl)cc2)C(=O)NCCN2CCOCC2)cc1	none (no result: L3MBTL1 inh) | GALK confirm inactive | Redox cycling inactive | HEK293 viability inactive
Cc1cncn1CCc1nc2c3ccccc3nc(SCC(=O)Nc3ccc(F)cc3)n2n1	none (no result: L3MBTL1 inh, WRN helicase inh) | TbPGK inh inactive
CCN1/C(=C/C=C/c2oc3ccc(-c4ccccc4)cc3[n+]2CC)Oc2ccc(-c3ccccc3)cc21	Pol kappa inh-1 inconclusive, POLI inh inconclusive, WRN helicase inh 4.7µM, Pol beta inh 79µM, Pol eta inh-1 inconclusive | POLI cherry-pick 30 | Pol kappa inh-2 38 | Pol eta inh-2 21
O=C(O)CSc1cc(NS(=O)(=O)c2ccc(Br)cc2)c2ccccc2c1O	Pol kappa inh-1 89.1µM, POLI inh 7.08µM, WRN helicase inh 50.1µM, Pol beta inh 89.1µM, Pol eta inh-1 35.5µM (no result: L3MBTL1 inh) | POLI cherry-pick inconclusive | Pol kappa inh-2 inconclusive | Pol eta inh-2 inconclusive
CN(C)c1cccc(C(=O)OCC(=O)c2ccc[nH]2)c1	POLI inh inconclusive (no result: Pol beta inh)
C/C(N)=C(/C#N)C(=O)CSc1nc2ccccc2[nH]1	Pol kappa inh-1 inconclusive, POLI inh 20µM, WRN helicase inh inconclusive, Pol beta inh 14µM, Pol eta inh-1 50µM (no result: L3MBTL1 inh) | POLI cherry-pick 34 | Pol eta inh-2 27
